Measurements as given in PubChem BioAssay AID463218 (Sanford-Burnham Center for Chemical Genomics, 2010).
The campaign covered roughly 4,400 compounds. About 3,700 (84%) were called active.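 How the source made its calls: active means inhibition above about 39% in either of two replicate wells at 20 µM (limit read from the data); inactive means the rest.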 The set was probably picked from earlier hits. Not all results are given here.

Experiment: tim23-1 mutant yeast growth inhibitors, confirmation, luminescence, single concentration (AID 463218);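 further: temperature-sensitive tim23-1 mutant grown at 25 °C; 0% = DMSO wells with yeast and 100% = medium wells without yeast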
Details: S. cerevisiae tim23-1 growth, BacTiter-Glo luminescence, 24 h; at 20 µM; stronger effect = higher value

inhibition, active:
COc1ccc(C(C[N+](=O)[O-])n2nc(C)cc2C)cc1 (configuration not stated) 62%
O=C(Oc1c(-c2ccco2)oc2ccccc2c1=O)c1cccnc1 67.5%
Cc1[nH]n(C(N)=S)c(=O)c1N=Nc1ccc(Cl)cc1Cl 70%
CC(C)Cn1c(N)c(C(=O)NCc2cccs2)c2nc3ccccc3nc21 46.1%
O=C(N/N=C/C=C/c1ccco1)c1cccs1 68.9%
C[C@@H]1C(c2ccc(F)cc2)=NN(c2ccc(Br)cc2)[C@H]1C(=O)N1CCOC1=O 44.6%
Cc1cccc(/C(N)=N/OC(=O)c2ccccc2Cl)c1 75.3%
Cc1ccc(Oc2cnn(-c3ccccc3)c(=O)c2Br)cc1 39.4%
O=c1c2ccccc2[nH]c(=S)n1CCN1CCC(=C(c2ccc(F)cc2)c2ccc(F)cc2)CC1 41.8%
N/C(=N\OC(=O)CC1CCCCC1)c1ccccc1 53.1%
COCCNC(=O)/C(C#N)=C/c1cccc(OCc2ccccc2)c1 67%
Cc1ccc(S(=O)(=O)NC2CCCCCC2)cc1 37%
Cc1ccoc1C(=O)Nc1cccc(Oc2ccccc2)c1 75.2%
CC1(C)C2CCC1(C)C(OC(=O)c1ccc(O)cc1)C2 (configuration not stated) 58%
COc1ccc(-c2nc3cc(C)ccn3c2NC2CCCCC2)cc1SC1CCCCC1 48.6%
CC(C)NC(=O)/C(C#N)=C\c1ccc(N(C)C)c(Br)c1 62.2%
Cc1ccc2nc(-c3ccc(NC(=O)c4cccnc4)cc3)oc2c1 42.7%
COc1ccc2nc(NC(=O)NC3CCCCC3)sc2c1 53.1%
Cc1cc(C)c(S(=O)(=O)c2ccccc2)c(OC(=O)c2c(F)cccc2Cl)n1 61.8%
O=C(N/N=C\c1cccc(Br)c1)c1ccccc1-n1cccc1 50.8%
CCc1ccc2oc(-c3ccc(N)cc3)nc2c1 58.8%
Cc1cc(Nc2ccc(Br)cc2)nc2ccccc12 68.2%
N/C(=N\OC(=O)c1cc(-c2ccccc2)nc2ccccc12)c1ccncc1 80.8%
O=[N+]([O-])c1ccc(C=Nc2ccc(Cl)cc2Cl)s1 77.5%
Oc1c(Cl)cc(Cl)c(Cl)c1Cc1c(O)c(Cl)cc(Cl)c1Cl 95.3%
CCCCC(CC)CNC(=O)C(=O)C1C(=O)Nc2ccccc21 (configuration not stated) 41.6%
CCSC1=C(C#N)C(=O)n2c1cc1c2CCCC1 56.1%
COC(=O)c1c(NC(=O)CSc2nncs2)sc2c1CCCCC2 46.1%
O=C1Nc2ccccc2/C1=C/c1ccnc2ccccc12 56.8%
C=C1CCC(N(O)c2cc(C)on2)C(=C)CCC2C1CC2(C)C (configuration not stated) 44.8%
O=Cc1cn(-c2ccccc2)nc1-c1ccccn1 57.2%
CNC(=O)/C(C#N)=C/c1c(F)cccc1Cl 71.8%
Cc1nc2sc(C(=O)c3ccccc3)c(N)c2c2c1CCCC2 54.4%
CCOC(=O)C1=C(C)N=c2s/c(=C\C(=O)OC)c(=O)n2C1c1ccc(OC)cc1 (configuration not stated) 55.2%
N/C(=N\OC(=O)CCc1ccccc1)c1ccc(Cl)cc1 67.7%
COc1ccc(Nc2nc(N)nc(CSC(=S)N3CCC(C)CC3)n2)cc1 49.7%
CCOc1cc(NC(=O)c2ccccc2C(=O)O)c(OCC)cc1NC(=O)c1ccccc1F 66.5%
COc1ccc(C(=O)Nc2ccccc2C(=O)N/N=C/c2ccccc2OC)cc1 72%
O=C(NCCc1ccc(F)cc1)c1ccc(S(=O)(=O)N2CCCCC2)cc1 56%
O=c1c(-c2ccc3c(c2)OCCO3)c(C(F)(F)F)oc2cc(O)cc(O)c12 63.5%
Cc1onc(NC(=O)c2ccc([N+](=O)[O-])o2)c1Br 50.6%
Clc1ccc(Nc2nc(-c3cccs3)cs2)nc1 68.5%
Cc1ccc2nc(Nc3ccccc3)cc(C)c2c1 43.1%
Cc1ccc(C2CC(=O)NC(SCC(=O)OCc3ccccc3)=C2C#N)o1 (configuration not stated) 53.8%
Oc1c(CN2CCN(c3ccc(F)cc3)CC2)cc(Cl)c2cccnc12 54.9%
COc1ccccc1-c1n[nH]c2c1[C@H](C)CC[C@H]2C(C)C 61.8%
N/C(Cc1ccc([N+](=O)[O-])cc1)=N\OC(=O)C1CCCCC1 64.3%
COc1cc(/C=C2/C(=O)ON=C2C)ccc1OCc1cccc(F)c1 53.9%
N#C/C(=C\c1ccccc1C(F)(F)F)C(=O)Nc1ccccc1F 71.7%
CCC(=O)Nc1nc(C)c(C(=O)Nc2cccc(Cl)c2)s1 75.2%
CN(C(=O)CC(NC(=O)c1ccccc1)(c1ccccc1)c1ccccc1)c1ccccc1 44.1%
O=C(Cc1c(F)cccc1Cl)Nc1ncc([N+](=O)[O-])s1 71.3%
Cc1[nH][nH]c(=O)c1C(c1ccc(-c2ccc(Cl)cc2)o1)c1c(C)[nH][nH]c1=O 62.4%
C/C(=N/NC(=O)c1cc(Cl)ccc1O)C12CC3CC(CC(C3)C1)C2 59.9%
Cc1cc(N)n2nc(-c3ccc(C(C)(C)C)cc3)cc2n1 72.7%
O=C(CC(O)(C(F)(F)F)C(F)(F)F)Nc1ccc(Cl)c(Cl)c1 92.1%
CC(C)(C)c1ccc(Oc2ccc(N)cc2)cc1 51.7%
CCN1C(=O)/C(=C2\SC(N3CCCCC3)=NC2=O)c2ccccc21 41.5%
CCC1=NN(C(=O)Cc2ccc([N+](=O)[O-])cc2)C(O)(c2ccc(Br)cc2)C1 (configuration not stated) 45.7%
COc1ccc(/C=C(\C#N)C(=O)ONC2=NCCCCC2)cc1 81.6%
S=C(NCCCc1ccccc1)Nc1ccc(Br)cc1 54.3%
CCOc1ccccc1/C=c1\sc2nc(-c3ccco3)nn2c1=O 56.6%
Oc1ccc2ccccc2c1C=Nc1ccccc1 65.5%
COC(=O)c1c(NC(=O)COc2ccc(Cl)cc2Cl)sc2c1CC(C)(C)NC2(C)C 63.6%
COc1cc([N+](=O)[O-])ccc1NC(=O)COC(=O)CCOc1ccc(C)cc1 64.7%
CC(=O)N1N=C(c2ccncc2)OC1(Cc1ccccc1)Cc1ccccc1 49.8%
CCc1ccc(C(=O)NC(=S)Nc2ccccc2N2CCOCC2)cc1 49.2%
COC(C/C=C/C(=O)[C@@H](C)OCc1ccccc1)OC 55.2%
c1ccc2cc(CCCc3cc4ccccc4cn3)ncc2c1 40.3%
COc1cc(/C=C2/C(=O)ON=C2C)ccc1OCc1ccccc1F 55.5%
O=C1[C@@H](c2ccccc2)[C@@H](c2ccccc2)N1c1cccnc1 71.3%
Cc1ccccc1NCC(=O)N/N=C\c1ccc([N+](=O)[O-])s1 79.3%
O=C(Oc1ccc([N+](=O)[O-])cc1)c1ccc2ccccc2n1 70.7%
CSC(=S)N/N=C/c1c[nH]c2ccccc12 52.5%
CCN1/C(=C\c2ccc3ccccc3[n+]2CC)Sc2cc(C)ccc21 64.8%
Clc1ccc(Nc2ccc3ccccc3n2)cc1 43.8%
Cc1nn(Cc2ccc(Cl)c(Cl)c2)c(C)c1NC(=O)c1cc(C2CC2)on1 59.7%
CCCCCCc1ccc(O)cc1O 45.3%
O=C1C=C(c2cccc(Cl)c2O)C[C@@H](c2ccc(F)cc2)C1 51.5%
N/C(=N\OC(=O)Nc1ccc(Cl)c(Cl)c1)c1ncc(C(F)(F)F)cc1Cl 71.8%
Cc1cc(C)nc(S/C=C/C(=O)c2ccccc2)n1 87.6%
O=c1oc(-c2ccccc2NS(=O)(=O)c2ccc(Cl)cc2)nc2ccccc12 56%
Clc1ccc(C2CC(c3cccs3)n3ncnc3N2)cc1Cl (configuration not stated) 40.9%
COc1ccc(NC(=O)Nc2cccc3cccnc23)cc1 42.3%

inhibition, inactive:
CCCC(=O)N1CCN(c2nnc(-c3ccc(C)cc3)c3ccccc23)CC1 16%
CC(C)c1ccc(NC(=S)NC2CC3C=CC2C3)cc1 (configuration not stated) 36.4%
O=c1nc2s/c(=C\c3ccco3)c(=O)n2nc1Cc1ccccc1 -20.4%
CC[C@]1(C(=O)OC)[C@H]2C(=O)N(Cc3ccccc3)C(=O)[C@H]2[C@H]2CN=C(SCc3ccc(Cl)cc3)N21 31.4%
Oc1ccccc1-c1cc(-c2ccc(Cl)cc2)n[nH]1 -21.6%
COc1cc(/C=N/Nc2nc3ccccc3s2)ccc1O 33.5%
Cc1ccccc1C(=O)NC(=S)NC1CC1 12.2%
O=C(/C=C/Sc1ncn[nH]1)c1ccc(Cl)cc1 20.5%
CCn1c2ccccc2c2cc(NC(=S)N3CCOCC3)ccc21 31.6%
CCc1ccccc1NC(=O)CN(c1ccc(OC)cc1OC)S(=O)(=O)c1ccccc1[N+](=O)[O-] 32.9%
O=C1CC(Sc2ncn[nH]2)C(=O)N1c1ccccc1 (configuration not stated) 37.8%
Cc1ccc(N=Cc2c(O)cc(C)oc2=O)c(C)c1 12.4%
COc1ccc2c(c1)C(=C(C#N)C#N)C(=O)N2CCc1ccccc1 -89.4%
COc1ccc(NC(=O)/C(Cl)=C(/Cl)S(=O)Cc2ccc(C)cc2)cn1 (configuration not stated) 27.6%
COc1ccc(CS(=O)/C(Cl)=C(/Cl)C(=O)Nc2ccc(OC)nc2)cc1 (configuration not stated) -9.55%
O=C(COC(=O)c1ccc(O)cc1O)c1ccc2c(c1)OCCO2 21%
CCCNc1ncnc2sc(C)c(C)c12 27.9%
CN1C(=O)/C(=N/OC(=O)c2ccccc2Br)c2ccccc21 -64.7%
